Drawing on PubChem BioAssay (NCATS), this text covers parasite growth, % of DMSO control for 40 compounds.

The test in a line: qHTS profiling of the MIPE4 collection as inhibitors of Plasmodium falciparum (3D7) proliferation (AID 743344).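 Further: scaled between DMSO vehicle wells and 0.29 µM artemisinin as full inhibition.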 The conditions noted are these: P. falciparum 3D7 in erythrocytes, SYBR Green DNA fluorescence, 72 h; at 28.5 µM unless noted. The source says: Plasmodium falciparum is a virulent malarial parasite that kills 1-2 million people worldwide each year. Transmitted by mosquitoes, the sporozoite form of the parasite enters the blood stream to infect hepatocytes, where they become merozoites that infect red blood cells (erythrocytes). Within erythrocytes, merozoites begin a […] cycle of growth and division, after which the parasite is released to infect new red blood cells. Gametocytes, which form within erythrocytes as well, circulate in the bloodstream and are ingested by the mosquito, thereby completing the life cycle. To profile malarial isolates for differential chemical responses and to identify inhibitors of malarial growth, an assay that measures P. falciparum growth and replication within erythrocytes was employed. This assay uses a DNA binding fluorescent dye (SYBR Green) to detect parasite DNA following cell lysis. Because mature erythrocytes lack DNA, only Plasmodium-derived DNA is detected.
The SYBR Green viability assay was adapted from a method described previously (Plouffe et al., 2008). For screening 3 ul culture medium was dispensed into 1536 well black clear bottom plates (Aurora Biotechnologies) using a Multidrop Combi (Thermo Fisher Scientific Inc.), 23 nL compounds in DMSO were added by a pin tool (Kalypsys), and 5 ul of erythrocytes infected with P. falciparum (0.3% parasitemia, 2.5% hematocrit final concentration) were added. The plates were incubated at 37 C in a humidified incubator in 5% CO2 for 72 h, and 2 ul lysis buffer (20 mM Tris HCl, 10 mM EDTA, 0.16% saponin, 1.6% triton X, 10X SYBR Green I supplied as 10,000X […] by Invitrogen) was added to each well. The plates were mixed for 25 sec with gentle shaking and incubated overnight at room temperature in the dark. The following morning, fluorescence intensity at 485(14) nm excitation and 535(25) nm emission wavelengths was measured on an EnVision (Perkin Elmer) plate reader. Plate reads were normalized relative to the control inhibitor (0.29 uM artemisinin) and vehicle (DMSO) wells present on each plate and then corrected by an algorithm using vehicle-only control plates at the beginning and end of the compound plate stack.
`COc1cc2c(Oc3ccc(-c4cnc(Nc5ccc(F)cc5)n(C)c4=O)cc3F)ccnc2cc1OCCCN1CCOCC1` gave a parasite growth, % of DMSO control of 6.28%.
Take `CNc1nccc(-c2cccnc2Oc2cc(C(=O)Nc3cccc(C(F)(F)F)c3)ccc2C)n1`: the parasite growth, % of DMSO control was found to be 6.2%.
The result for `C=C1C(=CC=C2CCC[C@]3(C)[C@@H]([C@H](C)C=C[C@H](C)C(C)C)CC[C@@H]23)C[C@@H](O)C[C@@H]1O` reads 6.24%.
Take `C[C@@H](Oc1cc(-n2cnc3ccc(CN4CCN(C)CC4)cc32)sc1C(N)=O)c1ccccc1C(F)(F)F`: the parasite growth, % of DMSO control was 6.16%.
`CN(C)c1nc(Cc2ccc(NC(=O)c3ccc4ccccc4c3)cc2)nc(Cl)c1CC(=O)O` showed a parasite growth, % of DMSO control of 59.8%.
The result for `Nc1ccc(S(=O)(=O)Nc2ncccn2)cc1` reads 92.1%; that for `CCCCCCCCCC(=O)N[C@@H](Cc1c[nH]c2ccccc12)C(=O)N[C@H](CC(N)=O)C(=O)N[C@@H](CC(=O)O)C(=O)N[C@@H]1C(=O)NCC(=O)N[C@@H](CCCN)C(=O)N[C@@H](CC(=O)O)C(=O)N[C@H](C)C(=O)N[C@@H](CC(=O)O)C(=O)NCC(=O)N[C@H](CO)C(=O)N[C@@H]([C@@H](C)CC(=O)O)C(=O)N[C@@H](CC(=O)c2ccccc2N)C(=O)O[C@@H]1C`, 409%.
The result for `Clc1ccc2ncc(-c3cccc(NC4CNC4)n3)n2c1` reads 10.6%; that for `Nc1ncnc2c1c(-c1cccc(OCc3ccccc3)c1)cn2C1CC(CN2CCCC2)C1` (stereo not given), 5.35%.
The figure for `Clc1cccc(-c2nnnn2Cc2cccnc2)c1Cl` is 72.2%; for `Cn1c2cc(S(C)=O)sc2c2cnn(Cc3cccc(N)c3)c(=O)c21` (stereo not given) it is 190%.
`CN1CCN(Cc2ccc(NC(=O)Nc3ccc(Oc4cc(NC(=O)C5CC5)ncn4)cc3)cc2C(F)(F)F)CC1`: the parasite growth, % of DMSO control was 6%.
The result for `COc1cc(C)c(Sc2cnc(NC(=O)c3ccc(CNC(C)C(C)C)cc3)s2)cc1C(=O)N1CCN(C(C)=O)CC1` (stereo not given) reads 16.2%.
The result for `COc1ccc(C(=O)CC2(O)C(=O)Nc3c(Cl)ccc(Cl)c32)cc1` (stereo not given) reads 74.3%.
The figure for `CC(C)c1ccc(Cn2ccc3c4c(N)nc(NC5CC5)nc4ccc32)cc1` is 4.63%; for `Cc1ccc(C(=O)Nc2cccc(C(F)(F)F)c2)cc1-c1ccc2nc(NCCN3CCOCC3)ncc2c1` it is 6.03%.
With `COc1ccc(CC2SC(=O)NC2=O)cc1C(=O)NCc1ccc(C(F)(F)F)cc1` (stereo not given), the parasite growth, % of DMSO control is 32.5%.
On to `CC(=O)Nc1nc(C)c(-c2ccc(Cl)c(S(=O)(=O)NCCO)c2)s1`, for which the parasite growth, % of DMSO control was determined as 4.79%.
In the case of `CCN(CC)CCCCNc1ncc2cc(-c3cc(OC)cc(OC)c3)c(NC(=O)NC(C)(C)C)nc2n1`, the parasite growth, % of DMSO control worked out at 5.7%.
The figure for `NC1(Cc2ccc(Cl)cc2)CCN(c2ncnc3[nH]ccc23)CC1` is 19.2%; for `c1nc2nc(Nc3ccc(N4CCOCC4)cc3)nc(NC3CCCCC3)c2[nH]1` it is 12.6%; for `O=C(O)C1(Cc2cccc(Nc3nccs3)n2)CCC(Oc2cccc(Cl)c2F)CC1` (stereo not given) it is 63.9%.
The compound `C[C@@H](Oc1cc(-c2cnn(C3CCNCC3)c2)cnc1N)c1c(Cl)ccc(F)c1Cl` came in with a parasite growth, % of DMSO control of 5.26%.
The result for `CC1=C(CO)C(=O)O[C@@H]([C@@H](C)[C@H]2CC[C@H]3[C@@H]4C[C@H]5O[C@]56[C@@H](O)C=CC(=O)[C@]6(C)[C@@H]4CC[C@]23C)C1` reads 6.08%; that for `CC1COC2(CCN(c3nc(=O)c4cc(C(F)(F)F)cc([N+](=O)[O-])c4s3)CC2)O1` (stereo not given), 20.5%.
Take `CNC(=O)c1ccc(-c2cnc3ncc(Cc4ccc5ncccc5c4)n3n2)cc1F`: the parasite growth, % of DMSO control was 19.3%.
The figure for `COc1cccc(Nc2c(C(N)=O)cnc3c(C)cc(S(=O)(=O)c4cccc(C(=O)N(C)C)c4)cc23)c1` is 37.9% [at 9.64 µM].
The figure for `COc1cc2nccc(Oc3ccc(NC(=O)C4(C(=O)Nc5ccc(F)cc5)CC4)cc3)c2cc1OC` is 3.93%; for `Nc1cc(C(F)(F)F)c(-c2cc(N3CCOCC3)nc(N3CCOCC3)n2)cn1` it is 19.5%.
The result for `Cc1ccc(C(N)=O)cc1Nc1nccc(-c2cn(C(C)C)c3cnccc23)n1` reads 5.53%; that for `COC(=O)C1=C(C)NC(C)=C(C(=O)OCCN2CCN(C(c3ccccc3)c3ccccc3)CC2)C1c1cccc([N+](=O)[O-])c1` (stereo not given), 19.8%; that for `Cc1nc(Nc2n[nH]c3c2CN(C(=O)N[C@H](CN(C)C)c2ccccc2)C3(C)C)c2sccc2n1`, 4.72%.
`CCC(=C(c1ccccc1)c1ccc(OCCN(C)C)cc1)c1ccccc1` displayed a parasite growth, % of DMSO control of 53.1%.
Compound `CCOc1ccccc1OCCNC(C)Cc1ccc(OC)c(S(N)(=O)=O)c1` (stereo not given) came in with a parasite growth, % of DMSO control of 65.8%.
The result for `O=C(Nc1cc(C(F)(F)F)cc(C(F)(F)F)c1)c1cc(Cl)ccc1O` reads 5.26%; that for `CN1CCN(c2ccc3nc(-c4c(N)c5c(F)cccc5[nH]c4=O)[nH]c3c2)CC1`, 3.66%; that for `Nc1nc(-c2nn(Cc3ccccc3F)c3ncccc23)nc(N)c1N1CCOCC1`, 28.3%.
In turn, `CCCCc1nc2cc(C=CC(=O)NO)ccc2n1CCN(CC)CC` had a parasite growth, % of DMSO control of 4.71%.
The result for `CC(C)c1cc(C(=O)N2Cc3ccc(CN4CCN(C)CC4)cc3C2)c(O)cc1O` reads 5.55%; that for `Cc1cnc(Nc2ccc(F)cc2Cl)nc1-c1c[nH]c(C(=O)N[C@H](CO)c2cccc(Cl)c2)c1`, 7.48%.
